Assay [1] can be described thus: ATG_E_Box_CIS: Attagene CIS-FACTORIAL HepG2 Assay for human Enhancer Box (E-box) (AID 2282936). The conditions noted are these: HepG2 E-box cis-reporter transcription, actives raise or lower the signal. In a few lines: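 Cells: HepG2 (human liver), transient MRTU transfection. Exposure 24 h. RNA → oligo(dT) RT → PCR → 6-FAM label → HpaI → CE. Activity fitted both directions relative to DMSO.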

A short description of assay [2]: ATG_M_61_CIS: Attagene CIS-FACTORIAL HepG2 Assay for M61 Transcription Factor (Internal Marker) (AID 2282937). The conditions noted are these: HepG2 Attagene CIS-FACTORIAL M61 internal marker reporter; actives raise or lower the signal. In outline:
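Human liver HepG2, transient MRTU transfection (cis promoter elements), 24 h compound. Total RNA → oligo(dT) RT → PCR → FAM label → HpaI → CE. Internal background marker; bidirectional fitting, DMSO = baseline.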

Assay [3] in a line: ATG_EGR_CIS: Attagene CIS-FACTORIAL HepG2 Assay for human Early Growth Response 1 (EGR1) (AID 2282938). To be noted: HepG2 Attagene CIS-FACTORIAL EGR reporter mRNA; actives raise or lower the signal. In a few lines: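 Transient transfection of human HepG2 with multiple cis-regulated reporter units, chemical exposure 24 h, total RNA isolated. Reverse transcription, PCR, fluorescent labelling and capillary electrophoresis quantify reporter transcripts; activity fitted bidirectionally against DMSO.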

Assay [4] can be described thus: ATG_M_19_CIS: Attagene CIS-FACTORIAL HepG2 Assay for M19 Transcription Factor (Internal Marker) (AID 2282939). To be noted: HepG2 Attagene CIS-FACTORIAL M19 internal marker reporter; actives raise or lower the signal. In a few lines: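 Following a 24 h exposure, RNA from transfected HepG2 cells was reverse-transcribed, PCR-amplified with reporter-specific primers, end-labelled with 6-FAM and HpaI-digested before capillary separation. Values represent gain or loss versus DMSO.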

A short description of assay [5]: ATG_Ets_CIS: Attagene CIS-FACTORIAL HepG2 Assay for human Erythroblast Transformation Specific (ETS) (AID 2282941). The conditions noted are these: HepG2 ETS cis-reporter transcription, actives raise or lower the signal. In outline: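 HepG2 cells transfected with multiple cis-regulated reporter units measuring endogenous ETS-driven transcription, 24 h after dosing. Reporter mRNA quantified by RT-PCR with capillary electrophoresis; bidirectional fit relative to DMSO.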

The target of assay [6] is Hepatocyte nuclear factor 3-beta (Homo sapiens) (UniProt Q9Y261). Put plainly: ATG_FoxA2_CIS: Attagene CIS-FACTORIAL HepG2 Assay for human Forkhead box A2 (FOXA2) (AID 2282942). To be noted: HepG2 cis-reporter transcription factor activity, 24 h; actives raise or lower the signal. In a few lines: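 Transient MRTU transfection of HepG2 liver cells; 24 h treatment; total RNA → oligo(dT) RT → PCR → FAM primer extension → HpaI cut → CE. Bidirectional fit vs DMSO.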
Chain of Hepatocyte nuclear factor 3-beta (Homo sapiens) (Q9Y261 whole entry, looked up): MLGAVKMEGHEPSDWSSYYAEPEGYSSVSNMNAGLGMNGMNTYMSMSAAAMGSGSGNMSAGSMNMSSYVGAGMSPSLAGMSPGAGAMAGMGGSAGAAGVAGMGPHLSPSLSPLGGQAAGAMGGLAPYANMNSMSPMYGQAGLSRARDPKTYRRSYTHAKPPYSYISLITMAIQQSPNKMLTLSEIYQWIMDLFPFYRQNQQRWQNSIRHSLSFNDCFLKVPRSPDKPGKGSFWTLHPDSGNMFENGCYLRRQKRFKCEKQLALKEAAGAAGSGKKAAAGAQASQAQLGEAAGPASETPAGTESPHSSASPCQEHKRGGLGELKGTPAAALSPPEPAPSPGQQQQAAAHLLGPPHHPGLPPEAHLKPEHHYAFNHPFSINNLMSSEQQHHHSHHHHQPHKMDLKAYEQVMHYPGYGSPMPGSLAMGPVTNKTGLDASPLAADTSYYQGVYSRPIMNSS

Assay [7] in a line: ATG_FoxO_CIS: Attagene CIS-FACTORIAL HepG2 Assay for human Forkhead box O (FoxO) (AID 2282943). To be noted: HepG2 Attagene cis-reporter, FoxO element, mRNA; actives raise or lower the signal. In outline:
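HepG2, transient MRTU transfection (cis element, endogenous TFs). Dose 24 h. TriZol RNA → oligo(dT) RT → PCR → 6-FAM primer extension → HpaI cut → CE. Gain/loss vs DMSO.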

A short description of assay [8]: ATG_GATA_CIS: Attagene CIS-FACTORIAL HepG2 Assay for human GATA Binding Protein (AID 2282944). To be noted: HepG2 GATA cis-element reporter, Attagene multiplex mRNA; actives raise or lower the signal. In a few lines: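 DMSO serves as negative control and baseline for bidirectional fitting of reporter mRNA changes. HepG2 cells bearing transiently transfected cis-promoter reporters were exposed 24 h; transcripts detected via RT-PCR and capillary electrophoresis.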

Assay [9] in a line: ATG_GLI_CIS: Attagene CIS-FACTORIAL HepG2 Assay for human Zinc Finger Protein GLI1 (AID 2282945). To be noted: HepG2, Attagene cis-factorial reporter mRNA, GLI element; actives raise or lower the signal. In outline: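 Bidirectional curve fits relative to DMSO, using reporter mRNA levels from RT-PCR plus capillary electrophoresis. Cells were HepG2 transiently carrying cis-regulated reporter constructs, harvested 24 h after dosing.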

The nature of assay [10]: ATG_GRE_CIS: Attagene CIS-FACTORIAL HepG2 Assay for human Glucocorticoid Response Elements (GRE) (AID 2282947). The conditions noted are these: HepG2 GRE cis-reporter, Attagene multiplex mRNA; actives raise or lower the signal. In outline: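 Transient MRTU transfection of human HepG2 liver cells; cis-regulated reporters report endogenous factors. 24 h dosing → RNA isolation → RT-PCR → 6-FAM primer extension → HpaI cut → CE fragment analysis. Bidirectional fit, DMSO negative control.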

Assay [11] is described as follows: ATG_ISRE_CIS: Attagene CIS-FACTORIAL HepG2 Assay for human Interferon Regulatory Factor 1 (IRF1) binding to an Interferon-Stimulated Response Element (ISRE) (AID 2282948). To be noted: HepG2 ISRE cis-reporter (Attagene), mRNA transcription readout; actives raise or lower the signal. In outline: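 Transiently transfected HepG2 cells carrying cis-element reporter units, dosed 24 hours. Reporter mRNA quantified by RT-PCR, fluorescent primer extension, HpaI digestion and capillary electrophoresis. Bidirectional fitting relative to DMSO.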

Assay [12] in a line: ATG_M_32_CIS: Attagene CIS-FACTORIAL HepG2 Assay for M32 Transcription Factor (Internal Marker) (AID 2282949).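 Also: background control marker of the multiplexed CIS panel rather than a real target.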 To be noted: HepG2 Attagene cis-factorial M32 reporter, mRNA; actives raise or lower the signal. In outline:
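HepG2 cells transiently transfected with multiplexed cis-regulated reporter units, dosed 24 h. Reporter mRNA quantified by RT-PCR, 6-FAM labelling, HpaI digestion and capillary electrophoresis; bidirectional fit vs DMSO.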

Assay [13] is described as follows: ATG_M_06_CIS: Attagene CIS-FACTORIAL HepG2 Assay for M06 Transcription Factor (Internal Marker) (AID 2282950). To be noted: HepG2 Attagene CIS-FACTORIAL M06 internal marker reporter; actives raise or lower the signal. In a few lines: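 Fluorescence-labelled RT-PCR products from cis-promoter reporter units, cut with HpaI and resolved by capillary electrophoresis, give the signal. Cells are human HepG2, dosed for 24 h. Serves as background control, fitted relative to DMSO.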

Assay [14] concerns the target Hypoxia-inducible factor 1-alpha (Homo sapiens) (UniProt Q16665). The assay can be described thus: ATG_HIF1a_CIS: Attagene CIS-FACTORIAL HepG2 Assay for human Hypoxia Inducible Factor 1 (HIF1A) (AID 2282951). To be noted: HepG2 Attagene cis-factorial HIF1a reporter transcription; actives raise or lower the signal. In a few lines:
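Transient MRTU transfection of human HepG2 liver cells, 24 h compound treatment, then total RNA isolation, oligo(dT) reverse transcription, PCR amplification, fluorescent labelling and capillary electrophoresis of reporter fragments. Gain or loss relative to DMSO.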

Assay [15] deals with Hepatocyte nuclear factor 6 (Homo sapiens) (UniProt Q9UBC0). Put plainly: ATG_HNF6_CIS: Attagene CIS-FACTORIAL HepG2 Assay for human Hepatocyte Nuclear Factor 6 (HNF6) (AID 2282952). The conditions noted are these: HepG2 Attagene cis-factorial HNF6 reporter transcription; actives raise or lower the signal. In a few lines: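 HepG2 cells transiently transfected with cis-element-driven multiplexed reporter units measuring endogenous transcription factor activity. After 24 h exposure, reporter mRNA quantified by RT-PCR, FAM-labelled fragments and capillary electrophoresis; bidirectional fitting versus DMSO.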
Chain of Hepatocyte nuclear factor 6 (Homo sapiens) (Q9UBC0 whole entry, looked up, the tested form may be a part): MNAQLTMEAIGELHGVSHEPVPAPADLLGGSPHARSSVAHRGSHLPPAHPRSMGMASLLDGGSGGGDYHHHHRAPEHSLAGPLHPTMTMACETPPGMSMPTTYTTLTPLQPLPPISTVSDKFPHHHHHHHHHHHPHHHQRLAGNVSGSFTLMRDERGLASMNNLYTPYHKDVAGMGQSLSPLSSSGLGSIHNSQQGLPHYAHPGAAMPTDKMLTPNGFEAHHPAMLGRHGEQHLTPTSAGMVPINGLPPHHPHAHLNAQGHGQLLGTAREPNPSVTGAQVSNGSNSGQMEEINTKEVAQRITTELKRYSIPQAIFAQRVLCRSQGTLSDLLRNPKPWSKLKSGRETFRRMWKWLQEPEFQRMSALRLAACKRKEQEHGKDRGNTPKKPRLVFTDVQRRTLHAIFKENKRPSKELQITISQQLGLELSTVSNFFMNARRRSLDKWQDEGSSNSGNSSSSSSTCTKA

In assay [16] the target is Heat shock factor protein 1 (Homo sapiens) (UniProt Q00613). The assay can be described thus: ATG_HSE_CIS: Attagene CIS-FACTORIAL HepG2 Assay for human Heat Shock Transcription Factor 1 (HSE) (AID 2282953). To be noted: HepG2 HSE cis-reporter, Attagene RNA transcription; actives raise or lower the signal. In a few lines:
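After a 24 h incubation with test chemical, transfected HepG2 cells were harvested for RNA; reporter transcripts were measured by RT-PCR and capillary electrophoresis. Values reflect gain or loss of signal relative to DMSO.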

The nature of assay [17]: ATG_MRE_CIS: Attagene CIS-FACTORIAL HepG2 Assay for human Metal Responsive Element (MRE) (AID 2282954). The conditions noted are these: HepG2 MRE cis-reporter transcription, Attagene multiplex; actives raise or lower the signal. In outline:
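Transient MRTU transfection of HepG2 (FuGene 6); 24 h dosing; total RNA → oligo(dT) RT, PCR, 6-FAM primer extension, HpaI cut, CE. Bidirectional fit vs DMSO.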

The target of assay [18] is Bile acid receptor (Homo sapiens) (UniProt Q96RI1). The assay can be described thus: ATG_IR1_CIS: Attagene CIS-FACTORIAL HepG2 Assay for human Nuclear Receptor Subfamily 1 Group H Member 4 (NR1H4), IR1 submotif (AID 2282946). To be noted: IR1 reporter transcription, actives raise or lower the signal. In outline:
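Cells (human HepG2) carry transiently transfected cis-promoter reporter transcription units. Compounds are incubated 24 h, total RNA is reverse-transcribed and amplified, and labelled fragments are resolved by capillary electrophoresis. Curves use DMSO as baseline.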

A word on the AC50: it is the concentration at which the activity in the assay is half-maximal.

Values joined by “and” are separate entries in the source; they are usually repeats but may differ in a detail not shown here. Equal values may be shown once. More than one record can exist for a structure, and the calls need not agree. Active and inactive are the calls of the source. The calls were made as follows: active = hit-call score of the fitted dose curve at least 0.9, where 1 is the maximum; inactive = score below 0.9.

Chain of Heat shock factor protein 1 (Homo sapiens) (Q00613 whole entry, looked up): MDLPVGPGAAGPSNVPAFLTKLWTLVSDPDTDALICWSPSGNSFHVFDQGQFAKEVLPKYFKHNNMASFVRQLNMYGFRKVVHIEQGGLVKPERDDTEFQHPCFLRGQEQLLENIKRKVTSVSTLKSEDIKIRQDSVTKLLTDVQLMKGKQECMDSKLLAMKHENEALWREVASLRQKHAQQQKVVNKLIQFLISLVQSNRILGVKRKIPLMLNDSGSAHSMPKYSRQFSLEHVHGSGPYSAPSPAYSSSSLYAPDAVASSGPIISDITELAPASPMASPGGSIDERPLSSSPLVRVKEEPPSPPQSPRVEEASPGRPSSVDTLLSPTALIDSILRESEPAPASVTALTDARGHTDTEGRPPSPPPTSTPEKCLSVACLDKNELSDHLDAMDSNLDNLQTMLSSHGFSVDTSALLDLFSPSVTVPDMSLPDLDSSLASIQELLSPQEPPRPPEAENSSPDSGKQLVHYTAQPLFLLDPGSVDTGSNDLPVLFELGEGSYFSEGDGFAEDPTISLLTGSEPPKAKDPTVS
Chain of Bile acid receptor (Homo sapiens) (Q96RI1 whole entry, looked up, the tested form may be a part): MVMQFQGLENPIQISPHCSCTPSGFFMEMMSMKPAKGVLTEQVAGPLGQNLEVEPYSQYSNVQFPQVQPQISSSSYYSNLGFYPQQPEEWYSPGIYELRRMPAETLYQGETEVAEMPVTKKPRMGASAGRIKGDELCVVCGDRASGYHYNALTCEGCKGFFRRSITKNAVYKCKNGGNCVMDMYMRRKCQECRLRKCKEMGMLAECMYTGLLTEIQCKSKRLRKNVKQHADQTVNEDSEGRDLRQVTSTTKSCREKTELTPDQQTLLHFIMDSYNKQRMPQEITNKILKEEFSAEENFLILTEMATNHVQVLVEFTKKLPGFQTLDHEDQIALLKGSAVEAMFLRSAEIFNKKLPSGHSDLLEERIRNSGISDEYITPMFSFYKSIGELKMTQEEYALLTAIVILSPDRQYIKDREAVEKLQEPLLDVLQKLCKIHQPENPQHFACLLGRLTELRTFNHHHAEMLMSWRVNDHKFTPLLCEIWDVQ
Chain of Hypoxia-inducible factor 1-alpha (Homo sapiens) (Q16665 whole entry, looked up, the tested form may be a part): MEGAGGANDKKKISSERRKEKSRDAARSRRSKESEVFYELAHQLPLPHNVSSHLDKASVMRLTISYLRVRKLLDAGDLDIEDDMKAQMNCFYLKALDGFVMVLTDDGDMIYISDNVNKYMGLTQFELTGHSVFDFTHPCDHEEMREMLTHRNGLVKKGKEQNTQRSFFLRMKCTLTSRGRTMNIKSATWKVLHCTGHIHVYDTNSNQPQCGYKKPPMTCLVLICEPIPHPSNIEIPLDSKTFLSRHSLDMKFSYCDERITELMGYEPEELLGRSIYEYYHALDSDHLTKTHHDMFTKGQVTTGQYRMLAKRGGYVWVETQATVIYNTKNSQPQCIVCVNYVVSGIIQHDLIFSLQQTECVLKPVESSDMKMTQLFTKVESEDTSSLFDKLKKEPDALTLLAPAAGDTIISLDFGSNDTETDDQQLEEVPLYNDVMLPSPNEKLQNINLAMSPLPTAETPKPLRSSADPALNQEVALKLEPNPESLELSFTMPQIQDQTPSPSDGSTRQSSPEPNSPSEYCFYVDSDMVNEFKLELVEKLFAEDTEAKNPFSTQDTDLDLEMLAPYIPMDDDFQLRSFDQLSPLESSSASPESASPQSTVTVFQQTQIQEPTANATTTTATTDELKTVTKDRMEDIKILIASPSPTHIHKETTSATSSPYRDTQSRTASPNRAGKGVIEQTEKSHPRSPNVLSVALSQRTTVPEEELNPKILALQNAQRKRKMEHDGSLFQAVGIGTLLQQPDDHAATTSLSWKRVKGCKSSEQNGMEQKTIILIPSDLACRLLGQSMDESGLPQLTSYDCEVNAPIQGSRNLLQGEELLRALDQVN

On to `CN(C)C(=O)Nc1ccc(Cl)c(Cl)c1`, for which the outcome in [1], in assay [2], in assay [3], in assay [4], in assay [5] and in [6] was inactive. The compound was called inactive in assay [7], in assay [8], in [9], in [10], in [11] and in assay [12]. In addition, the call in assay [13], in [14], in assay [15], in assay [16] and in assay [17] was inactive. Also, the AC50 in [3] was 60.3 µM (active); in assay [14] it was 62.6 µM (active); in assay [17], 77.4 µM (active).
Take `O=C(c1ccc(O)cc1O)c1ccc(O)cc1O`: the result in assay [1], in [2], in [3], in [4], in assay [5] and in assay [6] was inactive. For the same compound, the result in [7], in assay [8], in assay [9], in [18], in assay [10] and in [11] was inactive. Moreover, the call in assay [12], in assay [13], in assay [14], in assay [15] and in assay [17] was inactive. Besides, the AC50 in [11] was 100 µM (active); in [16] it was 41.3 µM (active) [middle of 4 runs].
Take `CC(C)(c1ccc(O)cc1)c1ccc(O)cc1`: the result in assay [1], in assay [2], in assay [3], in assay [4], in assay [5] and in assay [6] was inactive. Besides, the compound was classed as inactive in assay [7], in assay [8], in [9], in [11], in assay [12] and in assay [13]. In addition, the compound was called inactive in assay [14], in assay [15] and in assay [17]. Further, the AC50 in assay [3] is 100 µM (active) [middle of 6 runs]; in [5], 101 µM (active) and 33.7 µM (active); in assay [6] it was 58.2 µM (active); in assay [7], 57.7 µM (active); in assay [9], 58.5 µM (active); in assay [11] it was 142 µM (active) [middle of 5 runs]. Moreover, the AC50 in assay [14] is 179 µM (active); in assay [15], 45.7 µM (active).
Regarding `CCOC(=O)c1ccc(O)cc1`, the AC50 in assay [1] is 167 µM (active). Further, the outcome in assay [1], in [2], in assay [3], in [4], in assay [5] and in assay [6] was inactive. The outcome in assay [7], in [8], in assay [9], in assay [18], in assay [10] and in assay [11] was inactive. The result in assay [12], in [13], in assay [14], in assay [15] and in [17] was inactive.
Regarding `CCOC(=O)C(C)Oc1ccc(Oc2cnc3cc(Cl)ccc3n2)cc1` (stereo not drawn), the result in assay [1], in assay [2], in [3], in assay [4], in [5] and in [6] was inactive. For the same compound, the compound was classed as inactive in [7], in assay [8], in assay [9], in assay [18], in assay [10] and in [11]. For the same compound, the result in [12], in [13], in assay [14], in assay [15] and in [17] was inactive.
Regarding `CC(C)CCCCCCc1ccc(O)cc1`, the AC50 in assay [1] was 17.6 µM (active) and 16.8 µM (active) and 15.6 µM (active); in assay [3], 17.7 µM (active) and 17.3 µM (active); in assay [5] it was 17.1 µM (active); in assay [6], 21.8 µM (active); in [7], 20.3 µM (active) and 17.9 µM (active); in [18] it was 17.9 µM (active). The AC50 was 18.4 µM (active) and 13.7 µM (active) in [11]; 18 µM (active) and 17.2 µM (active) in assay [12]; 16.3 µM (active) and 17.6 µM (active) in assay [17]. In addition, the outcome in assay [1], in assay [2], in assay [3], in [4], in [5] and in [6] was inactive. The result in [7], in assay [8], in assay [9], in assay [18], in assay [10] and in [11] was inactive. Moreover, the compound was called inactive in assay [12], in [13], in [14], in assay [15] and in assay [17].
